Assay results from the supplement of paper PMC11732987, “Enantioselective OTUD7B fragment discovery through chemoproteomics screening and high-throughput optimisation” (Communications Chemistry, 2025).

Legend:
Test in all cases: log2 ratio of Biotin-Ahx-Ub-VS probe labelling (fragment/DMSO); higher = less target engagement (more negative = stronger competition), active = hit call of the paper (q ≤ 0.05, log2 ratio ≤ -1)
Settings in all cases: compound concentration: 200 uM; treatment time: 3 h
USP34 = USP34 (UniProt Q70CQ2)
Summary of the method: (§1)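 Fragment (200 µM) or vehicle was incubated for 3 h with triplicate HEK293T lysate samples of 495 µg, which were then treated with Biotin-Ahx-Ub-VS at 0.5 µM final for 1 h. Labelled DUBs were enriched on NeutrAvidin, digested with LysC and trypsin, and analysed by diaPASEF LC-MS/MS. Values are average log2 fragment/vehicle ratios from an unpaired t-test on global-median-normalised Spectronaut label-free quantities, using proteins with ≥2 unique peptides.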

USP36 = molecular target: T1, USP36 (UniProt Q9P275)
T1 sequence (whole entry): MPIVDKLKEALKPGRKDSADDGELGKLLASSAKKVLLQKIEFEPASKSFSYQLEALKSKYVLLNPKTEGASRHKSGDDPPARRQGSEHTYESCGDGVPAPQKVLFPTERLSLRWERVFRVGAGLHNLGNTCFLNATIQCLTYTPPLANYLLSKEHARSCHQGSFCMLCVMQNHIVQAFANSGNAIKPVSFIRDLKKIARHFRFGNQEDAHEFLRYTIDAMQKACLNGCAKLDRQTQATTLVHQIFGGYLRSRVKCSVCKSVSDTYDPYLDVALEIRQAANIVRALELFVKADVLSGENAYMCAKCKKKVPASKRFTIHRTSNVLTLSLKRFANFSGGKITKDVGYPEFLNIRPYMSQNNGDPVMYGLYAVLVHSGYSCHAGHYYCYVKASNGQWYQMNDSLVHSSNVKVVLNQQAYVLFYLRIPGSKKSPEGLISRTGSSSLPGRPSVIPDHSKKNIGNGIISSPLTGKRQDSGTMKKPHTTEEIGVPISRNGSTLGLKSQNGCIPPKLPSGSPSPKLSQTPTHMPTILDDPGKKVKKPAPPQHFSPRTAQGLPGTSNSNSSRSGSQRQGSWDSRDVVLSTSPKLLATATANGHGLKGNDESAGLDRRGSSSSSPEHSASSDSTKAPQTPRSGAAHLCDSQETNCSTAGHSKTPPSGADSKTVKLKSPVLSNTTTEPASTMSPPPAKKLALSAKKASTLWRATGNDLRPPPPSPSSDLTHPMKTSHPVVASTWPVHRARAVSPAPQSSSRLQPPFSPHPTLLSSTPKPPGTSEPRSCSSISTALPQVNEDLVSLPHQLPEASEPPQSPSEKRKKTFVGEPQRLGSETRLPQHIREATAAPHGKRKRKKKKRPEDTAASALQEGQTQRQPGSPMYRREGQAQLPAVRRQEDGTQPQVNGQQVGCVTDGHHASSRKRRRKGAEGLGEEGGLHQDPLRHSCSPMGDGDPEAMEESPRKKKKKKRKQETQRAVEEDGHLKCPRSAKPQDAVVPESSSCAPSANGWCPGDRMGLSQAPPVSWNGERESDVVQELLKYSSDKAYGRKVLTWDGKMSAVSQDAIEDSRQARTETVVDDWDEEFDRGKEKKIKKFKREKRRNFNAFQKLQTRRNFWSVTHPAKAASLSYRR
Summary of the method: as §1

USP38 = molecular target: T2, USP38 (UniProt Q8NB14)
T2 sequence (whole entry): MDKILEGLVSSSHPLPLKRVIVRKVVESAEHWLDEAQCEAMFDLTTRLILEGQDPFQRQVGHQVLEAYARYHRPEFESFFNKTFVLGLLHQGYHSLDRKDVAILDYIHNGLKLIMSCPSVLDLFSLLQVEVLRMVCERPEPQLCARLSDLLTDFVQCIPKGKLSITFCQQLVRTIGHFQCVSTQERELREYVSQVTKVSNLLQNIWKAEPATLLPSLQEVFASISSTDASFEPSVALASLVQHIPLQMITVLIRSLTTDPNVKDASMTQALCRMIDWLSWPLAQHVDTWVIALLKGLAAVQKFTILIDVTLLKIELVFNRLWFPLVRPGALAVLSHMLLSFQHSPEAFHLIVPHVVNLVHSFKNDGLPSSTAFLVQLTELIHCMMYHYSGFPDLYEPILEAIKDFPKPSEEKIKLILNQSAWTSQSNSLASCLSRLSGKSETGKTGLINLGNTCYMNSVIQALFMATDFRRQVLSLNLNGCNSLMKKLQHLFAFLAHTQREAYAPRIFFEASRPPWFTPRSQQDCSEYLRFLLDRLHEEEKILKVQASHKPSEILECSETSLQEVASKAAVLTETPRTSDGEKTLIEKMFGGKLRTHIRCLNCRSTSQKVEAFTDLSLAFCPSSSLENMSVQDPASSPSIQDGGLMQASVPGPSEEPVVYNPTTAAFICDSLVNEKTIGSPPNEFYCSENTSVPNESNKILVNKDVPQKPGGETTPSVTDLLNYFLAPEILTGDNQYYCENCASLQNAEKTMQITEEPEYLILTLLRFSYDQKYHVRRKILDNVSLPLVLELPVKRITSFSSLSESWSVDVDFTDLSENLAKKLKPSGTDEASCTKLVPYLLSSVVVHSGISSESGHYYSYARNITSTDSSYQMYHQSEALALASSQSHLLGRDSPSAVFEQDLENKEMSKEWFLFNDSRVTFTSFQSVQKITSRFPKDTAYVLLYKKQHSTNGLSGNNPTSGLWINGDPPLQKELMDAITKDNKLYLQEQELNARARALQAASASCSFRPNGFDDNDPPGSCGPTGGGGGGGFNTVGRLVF
Summary of the method: as §1

USP39 = molecular target: T3, USP39 (UniProt Q53GS9)
T3 sequence (whole entry): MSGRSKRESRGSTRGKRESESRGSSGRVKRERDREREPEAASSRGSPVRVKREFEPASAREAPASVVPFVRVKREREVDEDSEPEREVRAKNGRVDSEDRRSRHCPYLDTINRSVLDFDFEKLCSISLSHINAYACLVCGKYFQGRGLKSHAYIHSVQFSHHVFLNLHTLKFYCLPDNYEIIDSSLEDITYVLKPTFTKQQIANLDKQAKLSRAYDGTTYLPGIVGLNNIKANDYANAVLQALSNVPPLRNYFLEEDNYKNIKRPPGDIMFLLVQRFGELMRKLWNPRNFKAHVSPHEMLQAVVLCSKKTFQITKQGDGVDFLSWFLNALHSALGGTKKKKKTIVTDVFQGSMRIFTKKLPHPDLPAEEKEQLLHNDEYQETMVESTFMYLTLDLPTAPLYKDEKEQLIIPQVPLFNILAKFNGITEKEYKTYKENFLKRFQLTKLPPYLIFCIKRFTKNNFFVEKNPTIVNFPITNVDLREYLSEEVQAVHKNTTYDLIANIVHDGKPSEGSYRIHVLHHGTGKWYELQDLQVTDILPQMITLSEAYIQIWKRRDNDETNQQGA
Summary of the method: as §1

USP4 = molecular target: T4, USP4 (UniProt Q13107)
T4 sequence (whole entry): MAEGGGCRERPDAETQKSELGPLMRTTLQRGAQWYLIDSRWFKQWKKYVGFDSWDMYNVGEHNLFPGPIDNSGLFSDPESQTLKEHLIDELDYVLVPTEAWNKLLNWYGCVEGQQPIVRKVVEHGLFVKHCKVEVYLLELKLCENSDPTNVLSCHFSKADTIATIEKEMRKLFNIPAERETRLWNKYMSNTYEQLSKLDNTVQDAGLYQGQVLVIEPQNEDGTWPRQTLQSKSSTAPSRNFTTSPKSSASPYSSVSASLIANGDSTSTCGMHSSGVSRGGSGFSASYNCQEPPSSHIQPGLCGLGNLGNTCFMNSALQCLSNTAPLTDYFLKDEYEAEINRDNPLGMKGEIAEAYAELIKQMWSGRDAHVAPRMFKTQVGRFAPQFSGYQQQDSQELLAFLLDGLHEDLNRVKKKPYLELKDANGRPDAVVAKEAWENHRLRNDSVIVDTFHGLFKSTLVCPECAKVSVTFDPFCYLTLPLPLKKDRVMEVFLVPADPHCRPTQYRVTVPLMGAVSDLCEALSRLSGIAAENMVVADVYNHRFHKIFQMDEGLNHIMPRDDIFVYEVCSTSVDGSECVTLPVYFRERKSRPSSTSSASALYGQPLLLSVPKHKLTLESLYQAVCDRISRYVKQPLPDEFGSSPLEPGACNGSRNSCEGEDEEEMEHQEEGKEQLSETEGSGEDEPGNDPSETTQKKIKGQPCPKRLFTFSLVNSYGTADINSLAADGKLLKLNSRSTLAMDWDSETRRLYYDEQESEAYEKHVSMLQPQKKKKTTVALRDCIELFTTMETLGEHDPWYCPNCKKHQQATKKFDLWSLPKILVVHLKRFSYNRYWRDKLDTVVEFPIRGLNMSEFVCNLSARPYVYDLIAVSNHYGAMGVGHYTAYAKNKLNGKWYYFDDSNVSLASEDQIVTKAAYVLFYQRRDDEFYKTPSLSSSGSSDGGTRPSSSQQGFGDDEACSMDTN
Summary of the method: as §1

Measured: log2 ratio of Biotin-Ahx-Ub-VS probe labelling

Chain of USP34 (Q70CQ2 whole entry, the tested form may be a part): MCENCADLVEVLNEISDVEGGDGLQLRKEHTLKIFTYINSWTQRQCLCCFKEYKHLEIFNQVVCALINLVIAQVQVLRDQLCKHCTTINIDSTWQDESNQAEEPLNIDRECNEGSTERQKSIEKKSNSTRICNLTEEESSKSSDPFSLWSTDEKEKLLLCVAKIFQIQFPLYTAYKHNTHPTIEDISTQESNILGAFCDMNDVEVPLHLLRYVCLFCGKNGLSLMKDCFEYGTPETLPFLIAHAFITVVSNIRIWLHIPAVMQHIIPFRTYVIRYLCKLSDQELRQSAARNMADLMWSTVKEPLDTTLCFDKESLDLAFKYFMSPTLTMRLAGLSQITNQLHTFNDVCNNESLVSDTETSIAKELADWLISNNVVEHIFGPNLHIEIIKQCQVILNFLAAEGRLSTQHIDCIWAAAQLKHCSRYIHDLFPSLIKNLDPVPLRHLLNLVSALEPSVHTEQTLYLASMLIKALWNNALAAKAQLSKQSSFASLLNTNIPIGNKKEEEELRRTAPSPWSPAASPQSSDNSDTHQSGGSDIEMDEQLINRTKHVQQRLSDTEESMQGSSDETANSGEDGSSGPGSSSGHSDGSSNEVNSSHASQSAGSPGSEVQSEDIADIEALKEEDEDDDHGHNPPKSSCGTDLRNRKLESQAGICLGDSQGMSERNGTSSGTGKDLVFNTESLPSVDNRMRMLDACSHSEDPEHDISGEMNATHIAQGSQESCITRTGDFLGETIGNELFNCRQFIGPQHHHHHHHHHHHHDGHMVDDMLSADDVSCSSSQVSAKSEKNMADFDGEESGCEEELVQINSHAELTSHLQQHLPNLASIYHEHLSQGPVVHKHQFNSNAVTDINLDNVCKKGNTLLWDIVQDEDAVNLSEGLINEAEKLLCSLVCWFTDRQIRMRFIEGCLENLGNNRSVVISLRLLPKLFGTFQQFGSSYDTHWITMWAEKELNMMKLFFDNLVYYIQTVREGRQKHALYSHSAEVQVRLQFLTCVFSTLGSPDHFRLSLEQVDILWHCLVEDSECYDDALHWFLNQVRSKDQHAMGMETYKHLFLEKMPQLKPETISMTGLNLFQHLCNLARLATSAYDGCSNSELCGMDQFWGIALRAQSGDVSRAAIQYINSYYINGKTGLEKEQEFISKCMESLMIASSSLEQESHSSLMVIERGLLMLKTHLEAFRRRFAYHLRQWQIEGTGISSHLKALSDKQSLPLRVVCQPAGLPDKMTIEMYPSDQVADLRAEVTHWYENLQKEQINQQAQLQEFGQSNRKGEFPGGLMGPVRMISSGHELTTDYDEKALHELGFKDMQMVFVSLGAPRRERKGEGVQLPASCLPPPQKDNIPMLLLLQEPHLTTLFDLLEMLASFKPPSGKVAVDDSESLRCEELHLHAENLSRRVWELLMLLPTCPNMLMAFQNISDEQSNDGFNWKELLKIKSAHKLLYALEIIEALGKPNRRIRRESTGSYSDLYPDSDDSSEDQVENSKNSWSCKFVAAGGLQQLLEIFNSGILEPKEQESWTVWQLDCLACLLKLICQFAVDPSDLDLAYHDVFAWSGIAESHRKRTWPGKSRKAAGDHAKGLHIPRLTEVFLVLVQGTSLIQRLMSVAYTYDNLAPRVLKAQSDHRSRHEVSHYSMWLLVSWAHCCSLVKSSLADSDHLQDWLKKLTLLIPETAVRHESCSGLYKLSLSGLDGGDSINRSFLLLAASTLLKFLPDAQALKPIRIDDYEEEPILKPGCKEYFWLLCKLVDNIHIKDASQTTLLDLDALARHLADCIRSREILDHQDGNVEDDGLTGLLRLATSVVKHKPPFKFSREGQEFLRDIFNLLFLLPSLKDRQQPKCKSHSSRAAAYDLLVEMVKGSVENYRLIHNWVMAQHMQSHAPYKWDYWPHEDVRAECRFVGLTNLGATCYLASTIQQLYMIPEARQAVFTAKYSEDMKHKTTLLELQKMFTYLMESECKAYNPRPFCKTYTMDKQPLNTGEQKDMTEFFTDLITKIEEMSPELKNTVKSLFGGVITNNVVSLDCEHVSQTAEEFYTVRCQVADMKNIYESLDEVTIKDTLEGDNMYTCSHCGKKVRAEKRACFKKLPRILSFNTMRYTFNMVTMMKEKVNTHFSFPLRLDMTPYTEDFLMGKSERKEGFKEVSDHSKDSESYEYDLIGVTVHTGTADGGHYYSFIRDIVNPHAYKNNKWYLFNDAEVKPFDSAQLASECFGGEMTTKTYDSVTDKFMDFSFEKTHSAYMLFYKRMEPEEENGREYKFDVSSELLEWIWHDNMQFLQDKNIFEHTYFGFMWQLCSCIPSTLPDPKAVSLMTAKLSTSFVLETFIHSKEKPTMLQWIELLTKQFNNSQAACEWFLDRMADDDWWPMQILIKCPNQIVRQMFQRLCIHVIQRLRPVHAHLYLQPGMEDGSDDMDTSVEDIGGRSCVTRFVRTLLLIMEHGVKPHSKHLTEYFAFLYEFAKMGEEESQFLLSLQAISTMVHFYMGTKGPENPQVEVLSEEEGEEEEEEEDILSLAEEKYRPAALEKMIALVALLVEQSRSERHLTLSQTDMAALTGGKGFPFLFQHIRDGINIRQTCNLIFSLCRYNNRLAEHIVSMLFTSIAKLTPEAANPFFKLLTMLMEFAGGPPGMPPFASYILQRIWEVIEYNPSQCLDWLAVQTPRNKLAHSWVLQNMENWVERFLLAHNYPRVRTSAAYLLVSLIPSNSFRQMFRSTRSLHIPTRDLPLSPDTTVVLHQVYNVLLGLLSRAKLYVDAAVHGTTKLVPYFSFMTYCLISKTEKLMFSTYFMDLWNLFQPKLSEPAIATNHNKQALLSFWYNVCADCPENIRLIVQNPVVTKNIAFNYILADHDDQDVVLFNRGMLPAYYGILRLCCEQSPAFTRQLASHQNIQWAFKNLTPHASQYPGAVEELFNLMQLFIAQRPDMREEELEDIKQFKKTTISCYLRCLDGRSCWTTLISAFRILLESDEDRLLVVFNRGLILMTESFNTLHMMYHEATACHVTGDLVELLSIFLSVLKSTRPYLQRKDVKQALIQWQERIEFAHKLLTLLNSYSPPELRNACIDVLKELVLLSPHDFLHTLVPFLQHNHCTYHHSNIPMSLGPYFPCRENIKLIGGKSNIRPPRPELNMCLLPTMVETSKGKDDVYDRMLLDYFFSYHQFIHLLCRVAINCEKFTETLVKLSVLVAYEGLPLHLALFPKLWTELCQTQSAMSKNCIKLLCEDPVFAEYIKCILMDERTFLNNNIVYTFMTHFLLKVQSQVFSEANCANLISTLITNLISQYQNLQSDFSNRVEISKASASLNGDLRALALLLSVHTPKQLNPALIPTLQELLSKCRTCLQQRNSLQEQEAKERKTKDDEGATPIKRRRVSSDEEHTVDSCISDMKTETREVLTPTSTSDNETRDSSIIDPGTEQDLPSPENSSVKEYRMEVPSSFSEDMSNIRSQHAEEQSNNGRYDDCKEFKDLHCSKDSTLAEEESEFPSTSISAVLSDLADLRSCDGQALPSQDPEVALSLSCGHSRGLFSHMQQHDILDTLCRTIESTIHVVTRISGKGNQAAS

O=C(CCl)Nc1cccc2ncccc12
inactive: USP34 -0.104 | USP36 0.45 | USP38 0.13 | USP39 0.472 | USP4 0.0333
